# Data published in publication PMC7819943, “Rice protein-binding microarrays: a tool to detect cis-acting elements near promoter regions in rice”.
# The full ranking holds about 35,000 sequences; the median of “fluorescence intensity (a.u.)” is about 10,000, and the highest 2% start at about 52,000. Only a selection was taken, and the highest values are over-represented in it overall.
# Target: T1, OsWOX13 (Oryza sativa, UniProt Q5QMM3 1-267)
# T1 sequence: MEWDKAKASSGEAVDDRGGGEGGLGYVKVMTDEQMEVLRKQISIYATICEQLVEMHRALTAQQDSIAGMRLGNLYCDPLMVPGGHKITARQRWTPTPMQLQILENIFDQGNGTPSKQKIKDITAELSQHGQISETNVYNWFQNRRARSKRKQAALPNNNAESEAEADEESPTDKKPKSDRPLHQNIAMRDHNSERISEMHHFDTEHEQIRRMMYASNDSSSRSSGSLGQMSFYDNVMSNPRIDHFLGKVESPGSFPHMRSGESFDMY
# Experiment: protein-binding microarray (RPBM); PBS, 2% BSA, 51.3 ng/ul salmon testes DNA, 50 uM zinc acetate, 200 nM TF, 25 C, 1 h; high values mean tight binding
# Conditions: protein: recombinant; tags: N-terminal polyhistidine and DsRed monomer fusion (pET32a); label: CyDye5-dUTP incorporated in the synthesized complementary strand; 3' TTTTT single-stranded linker to array surface; dsDNA, one strand shown
# Summary of the method: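 Per-feature fluorescence intensity (arbitrary units), read on an Axon 4000B scanner, is the binding signal. Transcription factors carrying an N-terminal polyhistidine tag and DsRed fusion were expressed in E. coli BL21-CodonPlus and purified on Ni–NTA. A custom Agilent array, made double-stranded by primer extension with Cy5-dUTP and blocked with 2% BSA, was incubated with 200 nM protein in PBS, 2% BSA, salmon testes DNA and 50 µM zinc acetate at 25 °C for 1 h and then washed.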
row,Sequence,binding signal
1,AAGTTATATATATTGATGATTTATACAACTTTGTTGGTGACGGAGTCACCTAGTGCAG,3620 fluorescence intensity (a.u.)
2,GGGGCAAATTGGTCTTGTCATGAAAGCTAAAAGCCAAAGGCGGAGTCACCTAGTGCAG,4730 fluorescence intensity (a.u.)
3,CAAGATAATTACAAGTTTATAAAACAAACTACTACAGGGACGGAGTCACCTAGTGCAG,27200 fluorescence intensity (a.u.)
4,CTTGATTTATTGATTGATTAATAAAACATTTTATTTCCAACGGAGTCACCTAGTGCAG,56900 fluorescence intensity (a.u.)
5,TCTGCTTAAAAGGATGATTAAATTTTAGATTAAAGTGGCGCGGAGTCACCTAGTGCAG,10200 fluorescence intensity (a.u.)
6,AATTTCTTGTTCAATCATTTCATATATATATACATGTAGGCGGAGTCACCTAGTGCAG,6120 fluorescence intensity (a.u.)
7,GCTTGACTAACATATTCTGTTGGATTGCTACCGCGCCATGCGGAGTCACCTAGTGCAG,7150 fluorescence intensity (a.u.)
8,TCTTCACATGAATGATGAAATTGCTAGTAGCATGTCTTCACGGAGTCACCTAGTGCAG,3410 fluorescence intensity (a.u.)
9,ACATAATTAGTTTATCTCTCCTCAAGCTGGTGCATCTCTCCGGAGTCACCTAGTGCAG,31200 fluorescence intensity (a.u.)
10,TGATTAAATTGCTTTAACTTTTATTTAATTTGTAGAAAATCGGAGTCACCTAGTGCAG,22500 fluorescence intensity (a.u.)
11,ACAATTGAAGATAAATGACAAACCAATAAACCATTTGTTTCGGAGTCACCTAGTGCAG,5080 fluorescence intensity (a.u.)
12,ACACAGCTAATTAGCTCTATGACTAAATGAATAAAATGACCGGAGTCACCTAGTGCAG,25800 fluorescence intensity (a.u.)
13,AACTAATTGTTTCTTCAGACTTCTTCAGAGCATTCTCCAGCGGAGTCACCTAGTGCAG,36800 fluorescence intensity (a.u.)
14,GGATTATCAATCAAGCAAGCAAACAAACACTAAGGAAACCCGGAGTCACCTAGTGCAG,15000 fluorescence intensity (a.u.)
15,TCTAATTACTTCATGATTTGATAATTTGGTGTTACAGTAACGGAGTCACCTAGTGCAG,52400 fluorescence intensity (a.u.)
16,AATGTTTTAATCACATTGATTAGCAACTAATTAATCTTAGCGGAGTCACCTAGTGCAG,47100 fluorescence intensity (a.u.)
17,TGCCCCAATGATTTTGTACCACAGACCAGCTCAAGTTGCCCGGAGTCACCTAGTGCAG,4400 fluorescence intensity (a.u.)
18,TGGATTTTAAATTAAGTAAATTGCACCAGCGGTCCTTAAACGGAGTCACCTAGTGCAG,6480 fluorescence intensity (a.u.)
19,ATGATTTGTTGTTGAGTTCGGTTTGAAATCAATATAAGTACGGAGTCACCTAGTGCAG,14700 fluorescence intensity (a.u.)
20,TGTGTCATGTTCTGATTGGCTGTGGTTGGTTTGATTTTCTCGGAGTCACCTAGTGCAG,21100 fluorescence intensity (a.u.)
21,CTCCACTAATCCTACCAATTAACGAGTCGTACTCAATAATCGGAGTCACCTAGTGCAG,7550 fluorescence intensity (a.u.)

row,Sequence,binding signal
1,ACATCTAATTTGAAATGGATGTAGTATATTCTAATTGCATCGGAGTCACCTAGTGCAG,17000 fluorescence intensity (a.u.)
2,TATGATTATCACAAGTAATATATAAATTATTAGTCAAGTTCGGAGTCACCTAGTGCAG,33600 fluorescence intensity (a.u.)
3,ATTTTAAATTTATTATATGATGATTAATTTGGGAATGAGGCGGAGTCACCTAGTGCAG,28400 fluorescence intensity (a.u.)
4,TGCAGTGATAATTTAGGATTATTTAAGATTTGCACAGTGGCGGAGTCACCTAGTGCAG,12500 fluorescence intensity (a.u.)
5,GTCTCGTAATTTTCTGTTGAACTATGTAATTGATTTCTTTCGGAGTCACCTAGTGCAG,10500 fluorescence intensity (a.u.)
6,GATGGACCAATTTGATTGTTGTTGGATTCTACGATGCATGCGGAGTCACCTAGTGCAG,9950 fluorescence intensity (a.u.)
7,CTTATTCACTTGTGATTGTGATGATTAGCGAACAGAGTTGCGGAGTCACCTAGTGCAG,18700 fluorescence intensity (a.u.)
8,ATCGTAATAGAATATGTCACATTCGGTTTTGGCTCAAGTTCGGAGTCACCTAGTGCAG,5710 fluorescence intensity (a.u.)
9,ATGTATTTAATTATAGATTTAATAAAATTAATCTAGTGTTCGGAGTCACCTAGTGCAG,17500 fluorescence intensity (a.u.)
10,AAGAGTTTAAATTTTAAAATGATTTTATAAGTGGTTAACCCGGAGTCACCTAGTGCAG,7500 fluorescence intensity (a.u.)
11,TAATTTAATTTAATTACCTCCCTAATCACTCTCGCTCGCTCGGAGTCACCTAGTGCAG,46200 fluorescence intensity (a.u.)
12,TTTGATGGGAATTTGTTTCAGATATGCTTACGTGCACATACGGAGTCACCTAGTGCAG,13800 fluorescence intensity (a.u.)
13,GATGTGATTGGATTAATTTTCAAAAGTACTTTTATATGATCGGAGTCACCTAGTGCAG,56300 fluorescence intensity (a.u.)
14,ACATTAATGTGATTTCCCATTTCTACCCTATAGTTCAACACGGAGTCACCTAGTGCAG,12800 fluorescence intensity (a.u.)
15,TTCGATTGATTGATAGTTGATTGTGTGTTTACAATTGAACCGGAGTCACCTAGTGCAG,52600 fluorescence intensity (a.u.)
16,GTTTGATTGTTTTCTAGTGTACTACACTTCCCTAGAACGTCGGAGTCACCTAGTGCAG,55000 fluorescence intensity (a.u.)
17,ATGTGCTAATGATGGATTAATTACGCTTAATAAATTCGTCCGGAGTCACCTAGTGCAG,28000 fluorescence intensity (a.u.)
18,CATGAATTGGAAGATTTGATGCACTGATACTCCATGAAGACGGAGTCACCTAGTGCAG,8060 fluorescence intensity (a.u.)
19,CCATCGTAATTGATCGAAAACTGACAACATGTTAGGGTTGCGGAGTCACCTAGTGCAG,12700 fluorescence intensity (a.u.)
20,GAAATGGGCCTAATTGTCGGTCACATACCGAGTAAATGGGCGGAGTCACCTAGTGCAG,4300 fluorescence intensity (a.u.)
21,TGTTGATTGTTGTGTTTAATTGGAGATTGACTATTGAATCCGGAGTCACCTAGTGCAG,60200 fluorescence intensity (a.u.)
